# Screens (PubChem)
# A selection: hits, their analogues and other compounds. The true share with any hit is near 11%.
# RORg inh: ROR gamma (mouse) transcription inhibition; P51450; Potency, µM (doses to about 53.6 µM), actives largely listed as inhibitors; Drosophila S2 Gal4-RORgamma UAS-luciferase reporter, 20 h; actives 5.4% (n = 310,000); AID 2551; further: nearly all actives have a fitted effect of over 60% in size
# Target sequence (P51450 whole entry, looked up, the tested form may be a part): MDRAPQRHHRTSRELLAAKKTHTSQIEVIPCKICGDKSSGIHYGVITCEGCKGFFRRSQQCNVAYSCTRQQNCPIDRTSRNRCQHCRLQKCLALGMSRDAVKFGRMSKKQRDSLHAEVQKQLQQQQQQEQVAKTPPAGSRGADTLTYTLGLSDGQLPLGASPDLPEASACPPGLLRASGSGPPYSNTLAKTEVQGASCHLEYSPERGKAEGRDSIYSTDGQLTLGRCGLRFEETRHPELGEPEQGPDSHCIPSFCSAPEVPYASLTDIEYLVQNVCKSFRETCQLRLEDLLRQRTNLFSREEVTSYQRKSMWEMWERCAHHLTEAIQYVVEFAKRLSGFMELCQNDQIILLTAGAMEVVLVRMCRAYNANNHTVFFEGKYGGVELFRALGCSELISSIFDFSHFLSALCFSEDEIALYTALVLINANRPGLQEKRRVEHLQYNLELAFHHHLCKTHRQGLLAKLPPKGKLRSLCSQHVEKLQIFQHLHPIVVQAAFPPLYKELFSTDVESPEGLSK
#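 Using a luciferase readout, inhibitors were identified by reduced reporter activity in Drosophila cells coexpressing a copper-inducible Gal4–ROR gamma fusion and UAS-driven Photinus luciferase, incubated 20 hr after 700 uM copper sulfate.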
# IL1B secr inh: inflammasome signaling inhibition, IL-1 beta readout; THP-1 LPS/ATP IL-1B secretion, AlphaLISA, 16 h; stronger effect = lower value; activity change, % at 57.5 µM; actives 4.7% (n = 360,000); in the data active means activity change below about -50%; inconclusive means mostly about -30% to -49%
#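 THP-1 cells pretreated 1 hr with compounds (up to 57.5 uM final), then stimulated with LPS (250 ng/mL final) plus ATP (1.25 mM final); secreted IL-1B measured by AlphaLISA after 16 hr, decreased signal indicating inhibition.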
# MCF10A rerep: DNA re-replication induction in MCF 10a cells | MCF 10A DNA re-replication, Hoechst nuclear intensity, 48 h | Potency, µM (titrated, usually from 46.1 µM), usual class: activators | actives 2.9% (n = 350,000) | AID 624296; further: nearly all actives have a fitted effect of over 50% in size
# Gal4-VP16 FLuc: Gal4-VP16 reporter inhibition counter-screen; actives 3.5% (n = 310,000); Potency, µM (titrated, usually from 53.6 µM), most hits filed as inhibitors; Drosophila S2 Gal4-VP16 UAS-luciferase, luminescence, 20 h;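 further: Gal4-VP16 expression switched on by copper sulfate through the metallothionein promoter; nearly all actives have a fitted effect of over 50% in size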
# SW480 rereplic: induces DNA re-replication in SW480 colon adenocarcinoma cells; actives 1.8% (n = 340,000); SW480 DNA re-replication, Hoechst DNA content imaging, 48 h; Potency, µM (top dose mostly 46.1 µM), usual class: activators; further: nearly all actives have a fitted effect of over 55% in size
#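 Cells (250 per well) received 23 nL compound or DMSO by pin tool and were kept 48 hr at 37 C, 5% CO2. Nuclei were then stained with Hoechst for 40 min and scanned for DNA content.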
# A number is an active result; - = inactive; ? = inconclusive; . = no result given; [ ] = another dose, or the depositor's remark. Unless noted, the call rests on the fitted dose curve; in most records, active means well fitted curve in the direction sought with a large enough effect; inconclusive means small, poorly fitted or top-dose-only effect, or another doubt; inactive means no such curve, though single readings can be large; an effect the other way counts as inactive or inconclusive.
SMILES,RORg inh,IL1B secr inh,MCF10A rerep,Gal4-VP16 FLuc,SW480 rereplic
Fc1ccc(NC(=S)Nc2ccc(F)c(Cl)c2)cc1Cl,1.78µM,-77.2,?,-,-
O=C(Cn1nc(-c2ccccc2F)ccc1=O)Nc1ccc(S(=O)(=O)N2CCCCCC2)cc1,-,-,-,-,14.6µM
CCc1nnc(NC(=O)c2csc3c2CCC(C)C3)s1 (stereo not given),-,.,.,-,.
CCOC(=O)N1C(=O)[C@](CC)(c2ccccc2)N1C(=O)OCC,-,-98,16µM,-,?
Cc1ccccc1CSc1nnc(-c2cccs2)n1Cc1ccco1,-,-,?,-,-
CC(C)CN1CC2(CCN(C(=O)c3cccc(F)c3)CC2)C1,-,.,.,-,.
C#CCOc1c(Cl)cc(C2C3=C(CCCC3=O)N(CC(=O)O)C3=C2C(=O)CCC3)cc1OC,-,-,21µM,-,-[1.84 µM]
COc1ccc([C@H]2OCC3C2CO[C@@H]3c2ccc(OC)c(OC)c2)cc1OC (stereo not given in full),-,.,.,-,.
CCCNC(=O)C1(C)CCN(C(=O)COCc2ccccc2)C1 (stereo not given),.,-56,.,.,.
CCOc1cc(/C=C/c2cc(C(=O)O)c3ccccc3n2)ccc1OC,12.6µM,-,-,?,-
O=C(Cc1ccccc1Cl)Nc1cccc(S(=O)(=O)N2CCCCCC2)c1,.,-52,?,.,-
CN1C(=O)NC(c2ccccc2)(C(F)(F)F)S/C1=C(/C#N)c1nnc(N2CCOCC2)n1-c1ccccc1 (stereo not given),14.1µM,-,-,?,-
O=C(CCl)Nc1ccc(N2CCCCCC2)cc1,?,-98,15µM,?,21µM
COC(=O)c1ccc2c(=O)n(Cc3ccc(C(=O)NCCCN4CCOCC4)cc3)c(=S)[nH]c2c1,-,-,-,-,?
Nc1cc(Oc2cccnc2)cc([N+](=O)[O-])c1,-,-,-,-,-
O=C(CCC(=O)N(CC(=O)NC1CCCC1)Cc1ccc(F)cc1)Nc1nccs1,-,-,-,-,-
C=CCNc1nnc(SC2CC(=O)N(c3ccc(OC)cc3)C2=O)s1 (stereo not given),4.5µM,-,5.8µM,13µM,-
Nc1nnc(SCC(=O)Nc2nnc(-c3ccccc3)o2)s1,.,-,-,.,-
Cc1cccc(NC(=O)CCCn2c(=S)[nH]c3ccccc3c2=O)c1,11.2µM,-,-,-[10 µM],-
O=c1[nH]cnc2c1ncn2C1CCC(CO)O1 (stereo not given),.,-,.,.,.
CCCn1c(C)cc(C(=O)COC(=O)c2cc(S(=O)(=O)NCC(C)C)c(Cl)cc2Cl)c1C,?,-,?,-,-
COc1ccccc1-c1ccc(C(=O)O)o1,-,-,-,-,-
CN(C(=O)CSC1=NCCS1)c1ccccc1,-,-,-,-,-
C=C(C)C(=O)Oc1ccc(N=Nc2ccc(C)cc2)ccc1=O,.,?,16µM,.,?
O=C(Cc1ccc(-c2ccccc2)cc1)NNC(=S)NCc1ccco1,5.62µM,-,?,?,-
SMILES,RORg inh,IL1B secr inh,MCF10A rerep,Gal4-VP16 FLuc,SW480 rereplic
CC(c1cccs1)N(Cc1ccco1)C(=O)Nc1ccc(Cl)c(Cl)c1 (stereo not given),-,?,?,-,?
CCN(CC(=O)Nc1ccc(Br)c(C)c1)CC(=O)NC(C)C,-,-,-,-,-
Cc1cccc(OCCOCCSc2ncccn2)c1,?,-,-,-,-
CCCOc1ccc(C(=O)CCN2CCCCC2)cc1,?,?,?,14µM,?
CC1(C(=O)Nc2ccc3c(c2)OCO3)CCN1C(=O)CCC1CCCC1 (stereo not given),.,-,.,.,.
O=C(Nc1cc(Cl)cc2c1-c1ccc(Cl)cc1C2O)C(Cl)Cl (stereo not given),.,-61,?,.,?
CC1C(=O)C(C)C(c2cc(Br)ccc2O)NC1c1cc(Br)ccc1O (stereo not given),.,-97,23µM,.,?
CC1CCN(c2ccc(C(=O)Nc3ccc4c(c3)OCO4)cc2[N+](=O)[O-])CC1,?,-141,-,-,-
O=C(Nc1cccc(S(=O)(=O)Nc2ccccc2Cl)c1)c1ccc(Cl)nc1,?,-,-,6.31µM,-
COc1ccc(C(=O)NC(=S)NNC(=O)c2c(-c3ccccc3)noc2C)cc1OC,3.98µM,-,-,14.1µM,-
CC1(C)Oc2ccc3ccc(=O)oc3c2C[C@H]1O[C@@H]1O[C@H](CO)[C@@H](O)[C@H](O)[C@H]1O,.,-,-,.,-
O=C1/C(=C/c2cccnc2)CCc2c1[nH]c1ccccc21,-,-103.2,?,-,20.6µM
O=C(Nc1nnc(-c2ccncc2)o1)C1CCCCC1,10µM,-,-,?,-
CC(=O)c1cccc(NC(=O)CCn2c(=O)oc3ccccc32)c1,-,-,-,-,-
COC(=O)N1CCC2(CC1)CCN(c1ccncc1)CC2,-,.,.,-,.
